# Compound activity deposited in PubChem BioAssay by National Center for Advancing Translational Sciences (NCATS).
# Sampled rows, rich in hits. Any-hit rate of the full collection: about 5.5%.
# VP16 counter – inhibits Gal4-VP16 luciferase reporter, ROR gamma counter-screen | Drosophila S2 Gal4-VP16 UAS-luciferase, luminescence, 20 h | Potency, µM (top dose mostly 53.6 µM), without a hit: at the top dose activity, negative = inhibition, actives largely listed as inhibitors | hit rate 3.5% among 310,000 | AID 2546;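 also: Gal4-VP16 expression switched on by copper sulfate through the metallothionein promoter; % is scaled to controls: 0 for no effect and ±100 for the full control effect; nearly all actives have a fitted effect of over 50% in size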
# uPA generation – cell surface uPA generation inhibition; hit rate 0.31% among 330,000; AID 540303; cell surface uPA generation assay, qHTS; Potency, µM (top dose mostly 38.3 µM), inactives show at the top dose activity change, negative = inhibition, hits mostly inhibitors; active = well fitted inhibition curve with a large enough effect; inconclusive = small, poorly fitted or top-dose-only effect; inactive = no such curve, though single readings can be large or run the other way; tested in mouse RAW 264.7 cells; also: % is scaled to controls: 0 for no effect and ±100 for the full control effect; nearly all actives have a fitted effect of over 55% in size
# a7 integrin act – integrin-mediated muscular dystrophy alleviation activation. alpha7betagal myoblasts, beta-gal FDG fluorescence, 48 h. Potency, µM (titrated, usually from 38.3 µM), without a hit: top-dose activation, hits mostly activators. hit rate 0.064% among 350,000;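 also: 100% = response of the positive control SU9516; nearly all actives have a fitted effect of over 60% in size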
#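 alpha7betagal+/- myoblasts (passage 13, 250/well) treated 48 h at 37C with compounds at 1:260 dilution of DMSO stock. Lysed, then beta-galactosidase activity read as FDG fluorescence (ex 480/em 540) after 30 min, with pre-read for autofluorescence.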
# BCR signal inh – blocks chronic active B-cell receptor signaling; ABC-DLBCL IkBa-CBG/CBR reporter, luminescence ratio, 4 h; Potency, µM (doses to about 46.1 µM), without a hit: at the top dose activity change, negative = inhibition, usual class: inhibitors; hit rate 0.05% among 340,000; AID 493014; active = well fitted inhibition curve with a large enough effect in the signal ratio, with a control signal flat, not every such curve was filed as active; inconclusive = small, poorly fitted or top-dose-only effect, or effect the other way, or a change in a side signal; the % refers to the signal ratio;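 also: plate controls were basal doxycycline-induced cells for no effect and cells given 10 µM MG132 for full effect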
#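 Doxycycline induced both beetle luciferases in TMD8 lymphoma cells; IKK-driven degradation limits the IkappaBalpha-fused green signal, while red luminescence normalises for cell number and nonspecific effects. Compounds tested up to 46 uM, 4 hrs.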
# Mito fusion act – inhibitors of mitochondrial division or activators of mitochondrial fusion. S. cerevisiae fusion-defective mutant growth rescue, CellTiterGlo 48 h. Potency, µM (highest dose often 46.1 µM), inactives show at the highest dose growth rescue (activation), most hits filed as activators. hit rate 0.23% among 320,000. AID 485298; also: % of control where 0% means no effect; nearly all actives have a fitted effect of over 45% in size
#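 Growth-rescue viability read-out: after 48 h at the non-permissive 37C in glycerol/ethanol YPEG, yeast mitochondrial fusion mutants are measured by CellTiterGlo luminescence; compounds (23 nl pinned per well) restoring growth score as division inhibitors or fusion activators.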
# RORg inh – ROR gamma (mouse) transcription inhibition; Drosophila S2 Gal4-RORgamma UAS-luciferase reporter, 20 h; AID 2551; Potency, µM (highest dose often 53.6 µM), for the others: at the top dose activity change, negative = inhibition, usual class: inhibitors; hit rate 5.4% among 310,000; P51450; also: % is scaled to controls: 0 for no effect and ±100 for the full control effect; nearly all actives have a fitted effect of over 60% in size
# Target sequence (P51450 whole entry, looked up, the tested form may be a part): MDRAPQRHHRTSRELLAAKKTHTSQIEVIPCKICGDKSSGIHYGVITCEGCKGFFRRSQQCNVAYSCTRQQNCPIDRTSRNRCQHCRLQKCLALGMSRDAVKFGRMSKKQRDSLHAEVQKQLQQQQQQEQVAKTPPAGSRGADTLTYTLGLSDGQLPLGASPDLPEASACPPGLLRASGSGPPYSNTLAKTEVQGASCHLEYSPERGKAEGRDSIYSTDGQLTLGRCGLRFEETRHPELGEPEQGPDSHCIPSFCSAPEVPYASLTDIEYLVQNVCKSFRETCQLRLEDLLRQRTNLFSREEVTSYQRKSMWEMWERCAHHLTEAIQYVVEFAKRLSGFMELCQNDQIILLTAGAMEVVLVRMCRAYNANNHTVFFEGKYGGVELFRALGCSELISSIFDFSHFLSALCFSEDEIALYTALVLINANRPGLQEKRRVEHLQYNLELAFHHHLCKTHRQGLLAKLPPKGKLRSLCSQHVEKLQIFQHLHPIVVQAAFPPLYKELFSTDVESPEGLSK
#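 In this cell-based reporter format, copper sulfate (700 uM final) drives Gal4–ROR gamma fusion expression from a metallothionein promoter in Drosophila Schneider cells; compounds preincubated 1 hr, reporter read after 20 hr at ambient temperature.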
# An asterisk follows results filed as active; ? = inconclusive; nt = no result shown; [ ] = dose if it differs, or a comment. Unless noted, calls follow the shape of the dose curve; as a rule, active = well fitted curve in the direction sought with a large enough effect; inconclusive = small, poorly fitted or top-dose-only effect, or another doubt; inactive = no such curve, though single readings can be large; an effect the other way counts as inactive or inconclusive. Potency is read from the fitted curve at half-maximal effect.
SMILES,VP16 counter,uPA generation,a7 integrin act,BCR signal inh,Mito fusion act,RORg inh
CNc1nc(N)nc(-c2cc(Cl)ccc2OC)n1,5%,-12%,-11%,0%,4%,-18%
CC(Cc1cccs1)NC(=O)Nc1ccc([N+](=O)[O-])cc1 (stereo not given),15%,-7%,-19%,6%,2%,?
O=C(N/N=C/c1ccccn1)c1cc(-c2cccc3ccccc23)n[nH]1,13%,?,-18%,21%,-3%,-37%
Cc1nccn1CCc1n[nH]c(=S)n1Cc1ccccc1,0%,-3%,4%,3%,-9%,-27%
CCOC(=O)CN1NC2(CCCCC2)NC1=S,?,0%,7%,8%,1%,16µM*
Cc1ccc(C)c(-n2c(-c3ccco3)n[nH]c2=S)c1,nt,-1%,23%,nt,nt,nt
O=c1cc(-c2ccc(Cl)cc2)oc(=O)[nH]1,3%,8%,14%,?,3%,0%
COc1ccc(C2(c3ccc(O)cc3O)CC(c3ccccc3Cl)NC(=S)N2)cc1 (stereo not given),-13%,0%,16%,-15%,6%,1%
COC(=O)N1CCC2(CC1)CN(C(=O)Nc1ccc(OC)cc1)C2,-6%,nt,nt,nt,nt,23%
CCOC(=O)c1c(-c2ccccc2)nc2ccc(C)cn12,-1%,-5%,5%,10%,-13%,?
Cc1cc(NC(=O)COC(=O)c2oc3c(ccc4ccccc43)c2C)no1,11µM*,0%,-29%,?,2%,?
CCCCCC(=O)N1C[C@@H](O)[C@H](n2cc(COC(=O)c3ccccc3)nn2)C[C@@H]1c1ccccc1,nt,nt,-8%,nt,nt,nt
CCOc1ccc(-n2cc(-c3ccccc3)c3c(NC4CCCC4)ncnc32)cc1,nt,nt,nt,16%,nt,nt
CN(c1ccccc1)S(=O)(=O)c1ccc(NC(=O)c2ccc(F)cc2)cc1,nt,3%,-7%,nt,nt,nt
Cc1ccc(NC(=O)/C(C#N)=C(\N)C(Cl)(Cl)Cl)nc1,-5%,nt,-25%,?,-3%,-32%
CN(C)CCCNc1cc(C(C)(C)C)nc2c(-c3ccccc3)cnn12,2.5µM*,2%,-16%,?,-17%,1.4µM*
Cc1sc2nc(CN(C(=O)NCc3ccccc3)C3CCCC3)[nH]c(=O)c2c1C,?,5%,-7%,4%,12%,4.5µM*
CC(=O)SC1CC(=O)N(c2c(C)cccc2C)C1=O (stereo not given),?,-8%,-8%,?,-4%,10µM*
O=C(CSc1nc2ccccc2c(=O)n1CC1CCCO1)NCC1CCCO1 (stereo not given),0%,2%,1%,-3%,1%,15%
COc1ccc(C2C(C(=O)c3ccccc3)=C(C)Nc3nc4ccccc4n32)cc1OC (stereo not given),7%,2%,-4%,2%,-1%,-31%
Cc1ccc(-n2ncc3c(NNC(=O)c4ccco4)ncnc32)c(C)c1,?,5%,2%,-6%,2%,11µM*
CCOc1cc(C)c(-c2onc(C(F)(F)F)c2-c2csc(C)n2)c(O)c1,11µM*,nt,-4%,5%,-6%,12%
Nc1ccc(C(=O)Nc2cccc3ncccc23)cc1,nt,3%,9%,-12%,-3%,nt
COc1cc(NC(=O)/C=C/c2ccccc2)c(C(=O)O)cc1OC,-6%,-7%,-13%,?,0%,-3%
CN(C)c1ccc(N/C=C/C(=O)c2ccco2)cc1,11µM*,-8%,-53%,?,-1%,-36%
SMILES,VP16 counter,uPA generation,a7 integrin act,BCR signal inh,Mito fusion act,RORg inh
C(=N\NCc1ccccc1)/c1ccc2ncccc2c1,-26%,-17%,?,-19%,-6%,4%
O=C(NC(=S)Nc1ccccc1O)c1ccccc1Cl,?,0%,-33%,?,22%,7.1µM*
Cc1occc1C(=O)N/N=C/C=C/c1ccccc1,?,-4%,?,?,14%,7.1µM*
NS(=O)(=O)c1ccc(CCNC(=S)NC2CCCC2)cc1,-10%,3%,6%,?,-1%,16%
O=C(NNC(=S)NCc1ccccc1)c1ccc2c(c1)OCO2,?,2%,0%,2%,-3%,-22%
Cc1ccc2c(c1)C=CC(C#N)N2C(=O)c1ccccc1 (stereo not given),-10%,-9%,-43%,-15%,-7%,-10%
Cc1cc(C(=O)Nc2nc(-c3ccccn3)cs2)ccc1[N+](=O)[O-],2.8µM*,-1%,-43%,-12%,-2%,1.1µM*
Cc1ccc(C)c(C(C)NC(=S)NC2CCCCC2)c1 (stereo not given),5.6µM*,-1%,-49%,-2%,-7%,2.5µM*
CCCCCCc1cc2cc(C(=O)OCC)c(=O)oc2cc1O,0%,2%,38%,1%,?,-7%
CC[C@]12c3[nH]c4ccc(Cl)cc4c3CCN1C(=O)[C@@H](CC(=O)NCCc1ccccn1)C[C@@H]2C(=O)N1CCN(C(=O)c2ccco2)CC1,nt,11%,13%,?,nt,nt
Cc1[nH]n(-c2ccccc2)c(=O)c1N=Nc1ccccc1O,4.5µM*,-5%,-1%,?,-1%,2µM*
CCc1ccc(NC(=S)N2CCCCCCC2)cc1,?,-9%,-43%,4%,-11%,5.6µM*
Cc1noc(C)c1COc1ccc(C(=O)N2CCN(S(=O)(=O)c3ccc(F)cc3)CC2)cc1,nt,-4%,-12%,nt,nt,nt
COc1cc(C(=S)N2CCOCC2)ccc1OC(=O)/C=C/c1ccco1,18µM*,-3%,-31%,12%,-1%,?
CCOc1ccc(NC(=O)c2c(NC(=O)CN3CCCC3)sc3c2CCC3)cc1,4.5µM*,12%,-4%,-2%,4%,4.5µM*
C=CCN(CC=C)S(=O)(=O)c1ccc(NC(=S)NC(=O)c2ccco2)cc1,?,-12%,-2%,1%,3%,0%
CCOC(=O)/C(=N\Nc1cccc(Cl)c1)Sc1nnc(-c2ccc(OC)cc2)n1C,11µM*,-4%,19%,0%,14%,3.5µM*
COc1ccc(-c2nnc(NC(=O)c3ccc(F)cc3)o2)cc1,?,?,-8%,-9%,?,0.11µM*
CCOC(=O)c1sc(N2N=C(C)/C(=C\c3ccc(OCC(=O)OC)cc3)C2=O)nc1C,?,-1%,4%,-4%,-7%,8.9µM*
CC1CCCCN1CCn1c(=S)[nH]c2cc3c(cc2c1=O)OCO3 (stereo not given),?,-11%,10%,-7%,5%,11µM*
CCCCCc1ccc(-c2cn(Cc3ccc(C(=O)c4ccccc4)cc3)nn2)cc1,-3%,0%,1%,-4%,3%,5%
O=C(Nc1nnc(-c2cccs2)o1)C1CC1,7.1µM*,1%,8%,?,-5%,7.1µM*
